“And” between values parts separate entries of the source, which are not always exact repeats. Equal entries are not always repeated. The whole screen tested about 300,000 compounds, of which about 37,000 (12%) were called active. Shown is part of a subset that was picked to be rich in actives. A number with no mark means an inactive call. Rule as the data show it: active = max response mostly above about 13% (no sharp cut-off); inactive = mostly below about 14%.
Test: Cycloheximide Counterscreen for Small Molecule Inhibitors of Shiga Toxin; also: read at 38.3 µM for the half of the compounds with a filed dose; 0% is about no effect
Conditions: cell reporter, cycloheximide protein synthesis inhibition counterscreen; hits give high values

SMILES	max response
COc1ccccc1OC(C)C(=O)Nc1ccc(S(=O)(=O)Nc2nccs2)cc1 (stereo unspecified)	-6.41%
O=C1CCCC(O)=C1N=Nc1ccc(S(=O)(=O)N2CCOCC2)cc1	16%
Cc1cccc(C)c1OCC(=O)NC(Cc1c[nH]c2ccccc12)C(=O)O (stereo unspecified)	-0.482%
COc1ccc(-c2nnc(SC(C)C#N)o2)cc1 (stereo unspecified)	27.2%
COc1ccc(N2CCN(C(=O)CNC(=O)c3ccc(Br)o3)CC2)cc1	-1.81%
COC(=O)Nc1ccc(S(=O)(=O)Nc2cc(OC)nc(OC)n2)cc1	8.38%
O=C(O)C1CCN(C(=O)OCc2ccccc2)CC1	40.2% (active)
CCCOc1ccc2c3c(c(=O)oc2c1OCCC)CCC3	-3.41%
CC(=O)Nc1ccc(NC(=O)c2sc3nc4c(c(-c5ccc(C)cc5)c3c2N)CCC4)cc1	0.359%
CCNC(=O)NC(=O)C(C)OC(=O)c1cc(S(=O)(=O)N2CCCCCC2)ccc1OC (stereo unspecified)	15.1%
COc1cc2nc(CN(C)Cc3ccc(F)cc3)[nH]c(=O)c2cc1OC	-2.34%
COC(=O)c1ccc(NC(=O)CSc2nnc(C3CC3)n2C)cc1	-2.61%
O=C(Nc1ccc(F)cc1F)N1CCCN(CCOc2ccccc2)CC1	-1.88%
CCOC(=O)c1sc(NC(=O)CSc2nc3c(c(=O)n2-c2ccccc2)SCC3)c(C(=O)OCC)c1C	-2.16%
CCN(CC)CCCSc1nc2ccccc2s1	36% (active)
CCn1cc(C(=O)NCC(=O)NC(C)(C)CO)c(=O)c2cc3c(cc21)OCO3	1.3%
Cc1cc(C(=O)NC2CCCc3c2cnn3-c2cccc(C)c2C)c(C)o1 (stereo unspecified)	0.915%
COc1cc(NS(=O)(=O)c2ccc3ccccc3c2)c2ncccc2c1	-1.06% and -1.79%
CCOCc1nnc(NC(=O)CCS(=O)(=O)Cc2ccccc2)s1	-1.02%
COc1cc(OC)cc(C(=O)NC(=S)N2CCN(c3ccc(C(F)(F)F)cc3[N+](=O)[O-])CC2)c1	4.72%
COc1ccc(C(=O)/C=C/c2ccc(-c3ccccc3)cc2)cc1CSCC(=O)O	16.5%
CCCCNC(=O)N1CCCC(N(C)CCc2ccc(OC)c(OC)c2)C1 (stereo unspecified)	-0.786%
CCOc1ccccc1NC(=O)Cn1nnc(C(=O)NCc2cccs2)c1N	-7.84%

SMILES	max response
Cc1cccc(NC(=O)COC(=O)CCc2ccccc2)c1C	-2.64%
CN(C)/C=C(/C(=O)c1ccc(Cl)c(Cl)c1)c1nnnn1-c1ccccc1	0.0457%
CCOC(=O)c1c(NC(=O)C2CCN(S(=O)(=O)c3ccc(Cl)cc3)CC2)sc2c1CCCC2	25.4% (active)
CC(=O)Nc1cccc(-c2cnc3ccccc3n2)c1	34.8% (active)
CCOC(=O)Cc1csc(NC(=O)CSc2nc(C)cc(=O)[nH]2)n1	-1.4%
CSc1ccc(/C=N/NC(=O)c2cccc(Cl)c2)cc1	96.6% (active)
CN(C)c1ccc(-n2cccc2/C=N/n2cnnc2)cc1	36.3% (active)
O=C(Nc1nnc(C2COc3ccccc3O2)o1)c1ccc(F)cc1 (stereo unspecified)	1.61%
N#C/C(=C/c1ccc(-c2ccccc2[N+](=O)[O-])o1)C(=O)NCCN1CCCCC1	2.31%
Cc1ccc(C(=O)N/C(=C\c2cn(S(=O)(=O)N(C)C)c3ccccc23)C(=O)N2CCCC2)cc1	-4.36%
CCc1ccccc1NC(=O)CSc1nnc([C@@H](NC(=O)OC(C)(C)C)C(C)CC)o1 (stereo partly specified)	-3.76%
CC(C)Nc1nnc(SCC(=O)/C=C2\N(C)c3ccccc3C2(C)C)s1	5.97%
CN(C)CCCCCN(C)Cc1cc2ccccc2o1	-0.524%
N#Cc1ccc(C2N=C(c3ccccc3)NO2)cc1 (stereo unspecified)	50.7% (active)
COc1ccc(S(=O)(=O)N(CC(=O)N/N=C/c2ccccc2C(=O)O)c2ccccc2OC)cc1	1.7%
CCOc1ccc(-n2c(SCC(=O)Nc3cc(C(=O)O)ccc3Cl)nc3ccccc3c2=O)cc1	-4.94%
Fc1ccccc1OCCSc1nc2ccccc2o1	26.3% (active)
Cc1cccc(NC(=O)c2cc(S(=O)(=O)N3CCC4(CC3)OCCO4)ccc2F)c1	-1.02%
O=C(NC(=S)N1CCc2ccccc21)c1ccco1	8.62%
CC1(C)Cc2cccc(OCC(=O)NCc3ccccc3)c2O1	-11.4%
COCCNC(=O)C(c1ccc(C)cc1)N(C(=O)CCC(=O)Nc1ccccn1)c1cccc(C)c1 (stereo unspecified)	-1.18%
O=C(C1CCN(S(=O)(=O)c2cccs2)CC1)N1CCCCCC1	10%
CCCCNC(=O)C1CCC(=O)N1CCc1ccccc1 (stereo unspecified)	-3.51%

Reference: PubChem BioAssay AID2314 (National Center for Advancing Translational Sciences (NCATS), 2010)
